Results: the supplement of paper PMC10338343
± gives the standard deviation.

tested on: MILI (PIWIL2) piRISC loaded with piRNA #1 (26 nt); test: pre-steady-state target cleavage rate (min^-1); guide: piRNA #1 5'p-UGAGGUAGUAGGUUGUAUAGUAUCCA; MIWI and MILI are mouse PIWI proteins and EfPiwi is from a freshwater sponge; tags in brackets are library labels; higher = faster piRNA-guided slicing of the target; conditions: auxiliary factor: 500 nM mouse GTSF1
Outline: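 The method was Cleave-'n-Seq, in which uncleaved targets from a transcribed, DNA-blocked target RNA library were sequenced after exposure to active affinity-purified piRISC carrying one synthetic guide, with or without GTSF1 partner protein. Reactions contained 0.1 nM library, 1 nM piRISC and, where present, 500 nM GTSF1 in HEPES–potassium acetate buffer at 33 °C for 0–8 or 0–960 min. Reads were normalised to depth and to weakly complementary targets, three trials were pooled, and k3 was capped at 0.0001 min^-1. The pre-steady-state cleavage rate came from a burst-and-steady-state fit.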

Sequence | pre-steady-state target cleavage rate
GGAGACCAUUGUAUACAACCUACUACCUCA | 0.0325 ± 0.0067
GGAGACCUAACUAUACAACCUACUACGCUCA | 0.212 ± 0.042
GGAGACCUAUGAAUACAACGUACUACCUGA | 0.00311 ± 0.0023
GGAGACCUAUGUAUACAACCUACUACCUUCA | 0.0648 ± 0.0099
GGAGACCUUACUAUACAAGCUACUACCUGA | 0.158 ± 0.021
GGAGACCUAUGAUUGACAACCUACUACCUCA | 0.00768 ± 0.0032
GGAGACCUAACUAUACAACCUGCUACCUCA | 0.0157 ± 0.0084
GGAGACCUAUGUAUACAACGUACUACCACA | 0.00942 ± 0.003
GGAGACCUAACUAUACAACCUACUAACCUCA | 0.187 ± 0.028
GGAGACCUAUGAUAUGUUGCUGACUACCUCA | < 0.0001
GGAGACCUUACUAAACUACCUACUACCUCA | 0.104 ± 0.013
GGAGACCUAUGAUAACAACCUACAACCUCA | 0.00456 ± 0.0024
GGAGACCUAUCUAUACAACCUUACUACCUCA | 0.00278 ± 0.0026
GGAGACCUAUGAUUACAACGUACAACCUCA | 0.00532 ± 0.0027
GGAGACCUAUGAAAACAACCUACUAGCUCA | 0.00432 ± 0.0025
GGAGACCUAUCAAUACAACCUACUACCACA | 0.0775 ± 0.019
GGAGACCUAACUAUACAAUCUACUACCUCA | 0.0713 ± 0.012
GGAGACCUUACUAAACAUCCUACUACCUCA | 0.208 ± 0.017
GGAGACCUUACUAUACAACGUACUAGCUCA | 0.0137 ± 0.0043
GGAGACCUAUCUAUACAAGGUACUACCUCA | 0.0563 ± 0.0083

Sequence | pre-steady-state target cleavage rate
GGAGACCUAUGAUAACAAGCUACUACCUGA | 0.00722 ± 0.0035
GGAGUGGAUACAAUACAACCUACUUCCUCA | 0.00975 ± 0.0031
GGAGACCUUACUAUACAACCUAACUACCUCA | 0.0162 ± 0.0034
GGAGACCUAUGAUAUGUUCCUACUACCUCA [g2:g12:cont:t1A] | < 0.0001
GGAGACCUUACUAUAGAACCUACUACCACA | 0.0558 ± 0.012
GGAGACCUAUGAAUGCAACCUACUACCUCA | 0.00733 ± 0.0031
GGAGACCUAUGAUAACAACCUACUGCCUCA | 0.00428 ± 0.0031
GGAGACCUAACUAUACAUCCUAGUACCUCA | 0.0577 ± 0.02
GGAGUGGAUACUAUAGAACCUACUAGCUCA | 0.00733 ± 0.0025
GGAGAGGAUACUAUAGAACGUACUACCUCA | 0.00602 ± 0.0021
GGAGACCUAUCUAUACAUCGUACUACCUCA | 0.014 ± 0.0026
GGAGACGAUUGUAUACAACCUACUACCUCA | 0.0734 ± 0.0068
GGAGACCUAACUAUACUACGUACUACCUCA | 0.0154 ± 0.0042
GGAGACCUAACAAUACAACCUACUACCACA | 0.0755 ± 0.019
GGAGACCUAUGUAUAGUACCUACUACCUCA | 0.013 ± 0.0027
GGAGACCUUAGUAUACAACCUACUACCACA | 0.101 ± 0.013
GGAGACGAUAGUAUACAACGUACUACCUCA | 0.0209 ± 0.0035
GGAGACCUUACUAUUCAACCAACUACCUCA | 0.00367 ± 0.0028
GGAGACCUAUGAAUACAACCUUCUACCUCA | 0.00275 ± 0.0024
GGAGACCUAUGAUUACAAGCUAGUACCUCA | 0.0146 ± 0.006
